Source: the supplement of paper PMC11732987, “Enantioselective OTUD7B fragment discovery through chemoproteomics screening and high-throughput optimisation” (Communications Chemistry, 2025)

Legend:
Assay in all cases: log2 ratio of Biotin-Ahx-Ub-VS probe labelling (fragment/DMSO); higher = less target engagement (more negative = stronger competition), active = hit call of the paper (q ≤ 0.05, log2 ratio ≤ -1)
Settings in all cases: compound concentration: 200 uM; treatment time: 3 h
USP34 = USP34 (UniProt Q70CQ2)
Procedure, shortened: (§1)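 HEK293T lysate, 495 µg per sample in Tris/CHAPS/IGEPAL buffer with protease inhibitors, was treated in triplicate with fragment at 200 µM or vehicle for 3 h and then with Biotin-Ahx-Ub-VS at 0.5 µM final for 1 h. Labelled DUBs were NeutrAvidin-enriched, digested with LysC and trypsin, and run by diaPASEF LC-MS/MS. Spectronaut label-free quantities were global-median-normalised, and values are average log2 fragment/vehicle ratios by unpaired t-test on proteins with ≥2 unique peptides.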

USP36 = molecular target: T1, USP36 (UniProt Q9P275)
T1 sequence (whole entry): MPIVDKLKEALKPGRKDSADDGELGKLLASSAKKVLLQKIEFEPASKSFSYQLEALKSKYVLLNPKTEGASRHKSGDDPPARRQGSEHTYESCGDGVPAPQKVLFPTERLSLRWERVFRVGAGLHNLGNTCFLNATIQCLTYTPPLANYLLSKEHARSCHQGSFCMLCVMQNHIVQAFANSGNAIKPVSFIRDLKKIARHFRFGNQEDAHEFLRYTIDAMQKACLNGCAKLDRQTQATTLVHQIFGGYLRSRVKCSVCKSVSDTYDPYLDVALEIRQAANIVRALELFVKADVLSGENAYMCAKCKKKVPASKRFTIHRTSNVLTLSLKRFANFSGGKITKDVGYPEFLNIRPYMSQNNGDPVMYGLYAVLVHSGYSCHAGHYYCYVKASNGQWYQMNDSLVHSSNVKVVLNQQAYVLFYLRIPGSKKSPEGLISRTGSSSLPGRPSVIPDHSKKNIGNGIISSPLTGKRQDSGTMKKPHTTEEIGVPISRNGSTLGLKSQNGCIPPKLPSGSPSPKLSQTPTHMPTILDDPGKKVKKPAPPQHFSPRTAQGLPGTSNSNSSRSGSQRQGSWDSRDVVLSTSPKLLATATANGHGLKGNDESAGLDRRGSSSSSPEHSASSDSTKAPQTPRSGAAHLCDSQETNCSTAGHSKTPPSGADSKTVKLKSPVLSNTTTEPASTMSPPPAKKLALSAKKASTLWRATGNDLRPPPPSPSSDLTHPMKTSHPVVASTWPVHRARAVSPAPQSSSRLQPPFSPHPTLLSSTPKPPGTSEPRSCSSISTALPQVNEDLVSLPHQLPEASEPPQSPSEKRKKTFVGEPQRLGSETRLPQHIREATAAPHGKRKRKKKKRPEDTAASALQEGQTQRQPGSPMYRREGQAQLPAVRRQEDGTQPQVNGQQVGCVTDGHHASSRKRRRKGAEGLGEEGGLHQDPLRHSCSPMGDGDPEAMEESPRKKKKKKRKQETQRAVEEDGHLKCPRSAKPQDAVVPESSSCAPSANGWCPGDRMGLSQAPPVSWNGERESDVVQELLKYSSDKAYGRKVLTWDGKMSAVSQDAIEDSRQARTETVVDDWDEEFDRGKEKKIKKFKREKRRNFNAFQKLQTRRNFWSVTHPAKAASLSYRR
Procedure, shortened: as §1

USP38 = molecular target: T2, USP38 (UniProt Q8NB14)
T2 sequence (whole entry): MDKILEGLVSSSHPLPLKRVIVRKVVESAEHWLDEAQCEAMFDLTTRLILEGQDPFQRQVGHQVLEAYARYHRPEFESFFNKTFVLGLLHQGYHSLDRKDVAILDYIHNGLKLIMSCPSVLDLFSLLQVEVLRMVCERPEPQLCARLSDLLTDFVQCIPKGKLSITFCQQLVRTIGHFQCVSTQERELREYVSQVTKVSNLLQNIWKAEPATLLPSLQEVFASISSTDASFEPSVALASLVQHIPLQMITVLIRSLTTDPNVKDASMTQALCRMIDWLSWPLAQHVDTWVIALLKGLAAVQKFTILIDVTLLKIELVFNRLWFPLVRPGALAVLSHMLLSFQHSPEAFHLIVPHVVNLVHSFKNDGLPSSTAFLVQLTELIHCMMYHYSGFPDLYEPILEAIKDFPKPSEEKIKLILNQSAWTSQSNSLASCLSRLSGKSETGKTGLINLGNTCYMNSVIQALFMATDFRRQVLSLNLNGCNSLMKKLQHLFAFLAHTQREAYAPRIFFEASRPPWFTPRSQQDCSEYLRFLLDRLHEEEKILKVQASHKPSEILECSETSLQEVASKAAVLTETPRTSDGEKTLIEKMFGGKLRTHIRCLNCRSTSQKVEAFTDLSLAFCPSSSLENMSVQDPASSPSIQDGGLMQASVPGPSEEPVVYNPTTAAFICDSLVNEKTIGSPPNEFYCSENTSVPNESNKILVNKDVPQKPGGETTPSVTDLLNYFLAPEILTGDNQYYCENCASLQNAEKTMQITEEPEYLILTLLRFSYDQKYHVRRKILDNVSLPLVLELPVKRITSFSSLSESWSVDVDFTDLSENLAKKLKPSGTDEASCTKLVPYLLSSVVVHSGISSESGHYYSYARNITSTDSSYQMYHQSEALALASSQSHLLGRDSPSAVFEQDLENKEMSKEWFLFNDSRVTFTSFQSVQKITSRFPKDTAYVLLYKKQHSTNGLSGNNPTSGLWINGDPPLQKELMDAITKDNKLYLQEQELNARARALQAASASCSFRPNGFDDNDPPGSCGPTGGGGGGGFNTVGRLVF
Procedure, shortened: as §1

USP39 = molecular target: T3, USP39 (UniProt Q53GS9)
T3 sequence (whole entry): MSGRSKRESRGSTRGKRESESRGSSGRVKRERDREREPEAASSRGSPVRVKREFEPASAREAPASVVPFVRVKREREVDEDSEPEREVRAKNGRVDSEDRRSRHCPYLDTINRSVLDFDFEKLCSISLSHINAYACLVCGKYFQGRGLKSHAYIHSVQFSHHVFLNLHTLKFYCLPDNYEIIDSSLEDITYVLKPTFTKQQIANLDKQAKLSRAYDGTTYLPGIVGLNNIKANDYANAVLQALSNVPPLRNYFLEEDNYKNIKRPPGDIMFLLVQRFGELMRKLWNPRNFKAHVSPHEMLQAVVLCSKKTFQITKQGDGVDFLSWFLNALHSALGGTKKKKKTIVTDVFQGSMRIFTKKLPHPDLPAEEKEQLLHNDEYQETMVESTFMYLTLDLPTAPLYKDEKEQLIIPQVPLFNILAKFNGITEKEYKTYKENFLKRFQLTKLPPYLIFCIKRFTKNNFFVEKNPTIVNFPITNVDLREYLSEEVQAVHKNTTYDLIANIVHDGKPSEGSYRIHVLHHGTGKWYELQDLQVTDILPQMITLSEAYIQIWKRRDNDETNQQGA
Procedure, shortened: as §1

USP4 = molecular target: T4, USP4 (UniProt Q13107)
T4 sequence (whole entry): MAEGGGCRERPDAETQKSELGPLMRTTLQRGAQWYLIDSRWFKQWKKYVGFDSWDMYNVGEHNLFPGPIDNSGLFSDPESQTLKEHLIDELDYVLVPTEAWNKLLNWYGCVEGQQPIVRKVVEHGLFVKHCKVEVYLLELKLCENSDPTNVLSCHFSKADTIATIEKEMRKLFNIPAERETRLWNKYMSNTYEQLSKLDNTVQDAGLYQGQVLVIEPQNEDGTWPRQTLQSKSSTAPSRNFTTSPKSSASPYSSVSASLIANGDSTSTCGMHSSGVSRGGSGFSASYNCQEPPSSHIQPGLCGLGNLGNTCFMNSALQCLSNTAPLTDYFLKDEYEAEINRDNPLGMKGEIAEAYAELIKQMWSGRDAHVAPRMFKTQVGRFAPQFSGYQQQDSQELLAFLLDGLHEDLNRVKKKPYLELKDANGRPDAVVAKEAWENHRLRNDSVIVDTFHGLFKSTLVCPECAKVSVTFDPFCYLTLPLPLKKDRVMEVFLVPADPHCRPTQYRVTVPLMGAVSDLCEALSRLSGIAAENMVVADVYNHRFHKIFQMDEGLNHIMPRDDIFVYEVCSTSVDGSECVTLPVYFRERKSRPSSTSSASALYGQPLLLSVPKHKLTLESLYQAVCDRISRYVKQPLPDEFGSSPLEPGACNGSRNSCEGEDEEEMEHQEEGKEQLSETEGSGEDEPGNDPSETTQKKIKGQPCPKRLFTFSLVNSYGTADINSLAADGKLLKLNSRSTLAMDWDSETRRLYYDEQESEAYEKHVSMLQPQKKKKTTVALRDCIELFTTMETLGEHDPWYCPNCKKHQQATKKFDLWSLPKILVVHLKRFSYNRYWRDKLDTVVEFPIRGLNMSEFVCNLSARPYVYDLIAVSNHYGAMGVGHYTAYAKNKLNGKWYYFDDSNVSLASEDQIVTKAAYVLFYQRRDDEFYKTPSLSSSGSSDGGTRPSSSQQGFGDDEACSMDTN
Procedure, shortened: as §1

Measured: log2 ratio of Biotin-Ahx-Ub-VS probe labelling

Chain of USP34 (Q70CQ2 whole entry, the tested form may be a part): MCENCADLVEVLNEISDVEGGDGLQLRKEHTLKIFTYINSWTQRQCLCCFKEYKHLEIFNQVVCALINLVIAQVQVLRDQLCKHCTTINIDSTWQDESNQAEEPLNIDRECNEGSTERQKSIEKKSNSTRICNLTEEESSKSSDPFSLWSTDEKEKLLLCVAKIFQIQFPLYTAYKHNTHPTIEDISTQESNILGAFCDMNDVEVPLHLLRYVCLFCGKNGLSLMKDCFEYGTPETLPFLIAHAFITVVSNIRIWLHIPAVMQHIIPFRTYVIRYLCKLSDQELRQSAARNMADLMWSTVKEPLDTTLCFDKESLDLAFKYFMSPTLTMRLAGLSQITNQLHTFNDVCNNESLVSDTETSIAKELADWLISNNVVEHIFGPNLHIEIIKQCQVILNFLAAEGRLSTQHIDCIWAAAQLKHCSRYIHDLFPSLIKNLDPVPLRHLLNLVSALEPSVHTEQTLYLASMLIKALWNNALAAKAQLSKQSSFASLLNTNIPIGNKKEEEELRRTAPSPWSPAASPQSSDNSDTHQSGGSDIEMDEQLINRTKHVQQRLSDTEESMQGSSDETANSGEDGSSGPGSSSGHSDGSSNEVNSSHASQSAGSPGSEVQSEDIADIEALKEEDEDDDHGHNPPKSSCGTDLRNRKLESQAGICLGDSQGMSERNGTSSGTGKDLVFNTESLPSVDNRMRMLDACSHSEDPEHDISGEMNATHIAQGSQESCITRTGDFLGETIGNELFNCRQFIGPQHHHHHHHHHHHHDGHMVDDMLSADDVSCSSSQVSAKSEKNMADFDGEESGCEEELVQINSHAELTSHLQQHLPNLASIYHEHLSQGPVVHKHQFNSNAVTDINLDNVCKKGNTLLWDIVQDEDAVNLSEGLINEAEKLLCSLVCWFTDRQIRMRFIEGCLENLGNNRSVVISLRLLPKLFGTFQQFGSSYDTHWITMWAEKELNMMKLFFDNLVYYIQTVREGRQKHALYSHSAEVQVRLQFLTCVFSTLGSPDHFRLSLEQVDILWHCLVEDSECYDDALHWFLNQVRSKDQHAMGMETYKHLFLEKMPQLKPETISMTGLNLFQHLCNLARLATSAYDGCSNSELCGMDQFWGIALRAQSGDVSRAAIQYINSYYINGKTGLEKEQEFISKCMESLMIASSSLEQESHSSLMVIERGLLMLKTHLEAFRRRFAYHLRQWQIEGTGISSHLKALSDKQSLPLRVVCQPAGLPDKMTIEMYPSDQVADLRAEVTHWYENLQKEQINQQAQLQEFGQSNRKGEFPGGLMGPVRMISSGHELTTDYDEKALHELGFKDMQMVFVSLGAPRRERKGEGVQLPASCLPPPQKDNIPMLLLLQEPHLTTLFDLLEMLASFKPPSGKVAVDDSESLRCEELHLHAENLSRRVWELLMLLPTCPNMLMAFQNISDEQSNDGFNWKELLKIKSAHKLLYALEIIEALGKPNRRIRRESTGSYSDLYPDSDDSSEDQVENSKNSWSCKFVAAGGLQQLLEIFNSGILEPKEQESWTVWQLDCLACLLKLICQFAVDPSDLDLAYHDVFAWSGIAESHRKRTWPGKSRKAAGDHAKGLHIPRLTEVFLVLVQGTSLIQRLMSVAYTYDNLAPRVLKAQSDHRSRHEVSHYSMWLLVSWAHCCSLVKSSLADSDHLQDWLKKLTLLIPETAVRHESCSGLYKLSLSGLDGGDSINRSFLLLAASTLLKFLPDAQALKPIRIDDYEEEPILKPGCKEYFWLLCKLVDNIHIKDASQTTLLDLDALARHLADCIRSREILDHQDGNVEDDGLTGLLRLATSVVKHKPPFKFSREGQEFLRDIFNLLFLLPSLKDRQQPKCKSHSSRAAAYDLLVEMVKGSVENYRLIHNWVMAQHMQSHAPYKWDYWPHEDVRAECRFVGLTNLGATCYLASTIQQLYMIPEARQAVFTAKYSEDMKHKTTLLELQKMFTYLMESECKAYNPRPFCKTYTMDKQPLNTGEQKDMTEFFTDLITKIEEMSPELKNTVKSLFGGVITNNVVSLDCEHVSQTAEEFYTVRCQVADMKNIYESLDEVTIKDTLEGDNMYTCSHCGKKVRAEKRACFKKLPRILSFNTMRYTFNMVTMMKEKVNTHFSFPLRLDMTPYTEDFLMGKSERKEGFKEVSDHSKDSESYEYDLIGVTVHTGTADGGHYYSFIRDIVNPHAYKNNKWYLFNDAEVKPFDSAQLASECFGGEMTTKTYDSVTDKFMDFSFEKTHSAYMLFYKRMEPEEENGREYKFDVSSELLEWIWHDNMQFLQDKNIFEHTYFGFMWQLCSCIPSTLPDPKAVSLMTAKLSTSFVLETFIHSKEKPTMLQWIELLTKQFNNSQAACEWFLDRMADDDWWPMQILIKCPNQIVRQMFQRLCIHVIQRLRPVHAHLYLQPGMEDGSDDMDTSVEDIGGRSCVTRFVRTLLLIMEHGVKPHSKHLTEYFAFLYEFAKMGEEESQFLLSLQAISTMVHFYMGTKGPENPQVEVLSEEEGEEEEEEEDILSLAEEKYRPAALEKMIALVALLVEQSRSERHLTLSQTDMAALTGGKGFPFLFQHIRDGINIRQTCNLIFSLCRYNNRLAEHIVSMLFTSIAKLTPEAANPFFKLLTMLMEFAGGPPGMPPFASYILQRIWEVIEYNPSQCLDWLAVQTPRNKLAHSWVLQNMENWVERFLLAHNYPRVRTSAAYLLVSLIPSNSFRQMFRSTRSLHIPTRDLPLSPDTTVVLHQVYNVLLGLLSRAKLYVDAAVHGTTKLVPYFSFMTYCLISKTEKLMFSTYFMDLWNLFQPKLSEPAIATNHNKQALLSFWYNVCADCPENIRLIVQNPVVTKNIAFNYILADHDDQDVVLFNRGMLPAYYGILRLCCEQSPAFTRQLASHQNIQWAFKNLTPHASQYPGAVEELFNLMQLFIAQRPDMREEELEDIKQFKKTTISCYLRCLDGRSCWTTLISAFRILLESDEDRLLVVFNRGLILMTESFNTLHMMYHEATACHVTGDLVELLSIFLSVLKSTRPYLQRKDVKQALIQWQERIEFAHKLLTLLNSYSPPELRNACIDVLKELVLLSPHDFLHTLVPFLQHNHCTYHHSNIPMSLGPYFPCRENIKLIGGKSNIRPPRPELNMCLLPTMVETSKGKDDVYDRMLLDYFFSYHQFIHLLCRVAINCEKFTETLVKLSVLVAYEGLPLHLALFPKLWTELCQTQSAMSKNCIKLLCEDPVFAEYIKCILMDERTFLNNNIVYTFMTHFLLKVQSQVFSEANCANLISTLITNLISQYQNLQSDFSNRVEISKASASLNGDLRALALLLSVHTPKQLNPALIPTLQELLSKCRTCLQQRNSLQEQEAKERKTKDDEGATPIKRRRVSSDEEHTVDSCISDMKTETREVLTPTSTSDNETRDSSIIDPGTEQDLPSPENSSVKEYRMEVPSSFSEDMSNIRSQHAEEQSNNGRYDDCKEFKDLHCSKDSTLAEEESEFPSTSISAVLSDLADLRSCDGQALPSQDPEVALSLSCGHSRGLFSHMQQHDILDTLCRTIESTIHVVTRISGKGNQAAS

O=C(CCl)N1CCOCC1C1CC1 (stereo not given)
inactive: USP34 0.0844 | USP36 -0.0397 | USP38 0.0391 | USP39 0.265 | USP4 -0.101
